# Source: PubChem BioAssay AID1346378 (National Center for Advancing Translational Sciences (NCATS), 2018)
# About 540 (0.13%) of roughly 420,000 compounds were called active. Only a selection was taken, and actives are over-represented in it overall. Unmarked numbers belong to inactive results. Cut-off read from the data, not from the text of the source: active = activity change below about -50%; inconclusive = mostly about -30% to -49%; inactive = weaker than that.
# Biological target: Phosphatidylinositol 4-kinase type 2-alpha (Homo sapiens) (UniProt Q9BTU6)
# Experiment: qHTS for small molecular inhibitors of PI4K2A;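 for activity change, negative = inhibition: -100% = wells without enzyme as full effect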
# Details: purified PI4K2A, ADP-Glo luminescence, 1 h; at 76.9 µM, stronger effect = lower value
# Excerpt: The phosphatidylinositol 4-phosphate (PI4P) is emerging as a key regulator of lipid transfer in ER-membrane contact sites. The four different phosphatidylinositol 4-kinase (PI4K) enzymes generate PI4P in different membrane compartments supporting distinct cellular processes many of which are crucial for the maintenance of cellular integrity but also hijacked by intracellular pathogens. The goal of this screening project is to search for small molecular inhibitors of PI4K2A based on a high throughput screening strategy.The ADP-Glo assay was used as a starting point to develop a miniaturized version for HTS applications. To implement the HTS screen, the PI4K ADP-Glotrade mark Kinase assay (Promega, V9102) was miniaturized for the 1536-well format used at NCGC.
# For the robotic screening, the ADP-Glo assay using the ADP-Glotrade mark Kinase Assay kit from Promega was miniaturized and optimized on 1536-well white solid bottom plates (Greiner Bio-one). The substrate, 1.2 mM PI, prepared in the assay buffer (40mM Tris pH7.5, 20mM MgCl2, 1mM EGTA, 0.4% Triton X-100, 0.5mM DTT, 0.5mg/ml BSA) and PI4K2A enzyme, diluted also in the assay buffer to 4ug/mL, were dispensed onto the plates in equal volumes (1microl/well), pinned with 23 nL/well tested compounds or control followed by dispensation of 1microl/well 300microM ATP. The plates were incubated for one hour. Then, 2 µL/well of ADP-Glo reagent was added and incubated for 40 minutes. Next, 4microL/well of Kinase Detection Buffer was added to the plates and incubated for additional 40 minutes. All incubation steps were performed at ambient temperature. The resulting luminescence signal was measured on Viewlux plate reader (PerkinElmer). Adenosine, a partial non-specific inhibitor, was used as a positive control at 100microM final concentration to assess the assay's quality and plate-to-plate reproducibility. We also used "no enzyme" control to gauge the assay's maximal potential inhibition (IC100).
# Chain of Phosphatidylinositol 4-kinase type 2-alpha (Homo sapiens) (Q9BTU6 whole entry, looked up): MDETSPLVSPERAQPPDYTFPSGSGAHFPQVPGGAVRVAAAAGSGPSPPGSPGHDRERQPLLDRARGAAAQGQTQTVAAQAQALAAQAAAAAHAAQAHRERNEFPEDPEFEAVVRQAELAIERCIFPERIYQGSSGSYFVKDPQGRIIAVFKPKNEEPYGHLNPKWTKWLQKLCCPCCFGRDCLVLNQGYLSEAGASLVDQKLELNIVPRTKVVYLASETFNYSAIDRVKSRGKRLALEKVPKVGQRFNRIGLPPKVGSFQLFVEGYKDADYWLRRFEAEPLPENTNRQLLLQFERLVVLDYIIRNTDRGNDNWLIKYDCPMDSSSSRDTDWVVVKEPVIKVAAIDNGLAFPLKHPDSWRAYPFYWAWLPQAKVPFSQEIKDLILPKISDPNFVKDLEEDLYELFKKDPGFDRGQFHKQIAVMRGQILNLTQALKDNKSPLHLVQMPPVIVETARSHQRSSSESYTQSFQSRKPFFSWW
row,Structure (SMILES),"activity change, negative = inhibition"
1,C=CCN(CC=C)C(=O)Nc1ccc(OCC)cc1,7.59%
2,CCC(=O)c1ccc(OCC(=O)N2CCN(CC(=O)Nc3ccc(C)cc3)CC2)cc1,-4.83%
3,C=CCN1C(=O)NC(=O)/C(=C/c2ccc(OCC(=O)Nc3ccc(C)cc3)cc2)C1=O,-53.5% (active)
4,CCCOC(=O)c1cncn1C(C)c1ccccc1 (stereo not given),-0.694%
5,CO[C@]12CC[C@@]3(C[C@@H]1[C@](C)(O)C(C)(C)C)[C@@H]1Cc4ccc(O)c5c4[C@@]3(CCN1CC1CC1)[C@H]2O5,inactive
